# Results: PubChem BioAssay (Tox21)
# Several values for one entry are separate records, joined by “and”; a condition that tells them apart may be missing. Equal values may be shown once. Unmarked numbers belong to inactive results. Records with an inconclusive call do not appear. A call without a number means that no potency is given here. Activity calls are given as the source filed them. The call rests on the fitted dose curve. Non-standard residues stand in square brackets, D forms with d. Residues, ends and D or L forms follow the SMILES beside them. pGlu = O=C1CC[C@@H](C(=O)O)N1
# Assays:
# [1] = molecular target: Acetylcholinesterase (Homo sapiens) (UniProt P22303); experiment: Acetylcholinesterase (AChE) small molecule antagonists: colormetric cell-based qHTS assay (AID 1347395); further: nearly all actives have a fitted effect of over 30% in size
# Method in brief: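 SH-SY5Y cells; cpd 30 min 37 C; + DTNB/acetylthiocholine, 90 min 37 C; colorimetric thiocholine read; qHTS.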
# [2] = molecular target: Acetylcholinesterase (Homo sapiens) (UniProt P22303); experiment: Acetylcholinesterase (AChE) small molecule antagonists: enzyme-based qHTS assay (AID 1347397); conditions: Potency: AChE enzyme activity inhibition; outcome: AChE enzyme activity inhibition; further: nearly all actives have a fitted effect of over 55% in size
# Method in brief: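 Enzyme inhibition was scored from DTNB-detected thiocholine formed by recombinant human AChE acting on acetylthiocholine. The 30 min compound preincubation and 10 min substrate reaction were both run at room temperature, with DMSO as vehicle control.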
# [3] = molecular target: Acetylcholinesterase (Homo sapiens) (UniProt P22303); experiment: Acetylcholinesterase (AChE) small molecule antagonists: fluorescence cell-based qHTS assay (AID 1347398); conditions: Potency: AChE activity; outcome: AChE activity; further: nearly all actives have a fitted effect of over 50% in size
# Method in brief: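 Endogenous acetylcholinesterase of SH-SY5Y neuroblastoma cells is measured in situ. After overnight attachment and 30 min compound exposure, cells receive acetylthiocholine and Thiolite Green; fluorescence is read after 40 min at room temperature.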
# [4] = molecular target: Acetylcholinesterase (Homo sapiens) (UniProt P22303); experiment: Acetylcholinesterase (AChE) small molecule antagonists: enzyme-based qHTS assay with human liver microsomes (AID 1347399); conditions: Potency: qHTS inhibition; outcome: qHTS inhibition; further: nearly all actives have a fitted effect of over 60% in size
# Method in brief: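 Recombinant human AChE (50 mU/mL in the enzyme mix) and human liver microsomes (0.25 mg/mL final) were preincubated with compound and NADPH (0.25 mg/mL final) for 30 min at 37 C. Acetylthiocholine/DTNB was then added; thiocholine was read colorimetrically after 10 min at room temperature.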
# Potency means the concentration at half of the fitted maximal effect.
# Chain of Acetylcholinesterase (Homo sapiens) (P22303 whole entry, looked up): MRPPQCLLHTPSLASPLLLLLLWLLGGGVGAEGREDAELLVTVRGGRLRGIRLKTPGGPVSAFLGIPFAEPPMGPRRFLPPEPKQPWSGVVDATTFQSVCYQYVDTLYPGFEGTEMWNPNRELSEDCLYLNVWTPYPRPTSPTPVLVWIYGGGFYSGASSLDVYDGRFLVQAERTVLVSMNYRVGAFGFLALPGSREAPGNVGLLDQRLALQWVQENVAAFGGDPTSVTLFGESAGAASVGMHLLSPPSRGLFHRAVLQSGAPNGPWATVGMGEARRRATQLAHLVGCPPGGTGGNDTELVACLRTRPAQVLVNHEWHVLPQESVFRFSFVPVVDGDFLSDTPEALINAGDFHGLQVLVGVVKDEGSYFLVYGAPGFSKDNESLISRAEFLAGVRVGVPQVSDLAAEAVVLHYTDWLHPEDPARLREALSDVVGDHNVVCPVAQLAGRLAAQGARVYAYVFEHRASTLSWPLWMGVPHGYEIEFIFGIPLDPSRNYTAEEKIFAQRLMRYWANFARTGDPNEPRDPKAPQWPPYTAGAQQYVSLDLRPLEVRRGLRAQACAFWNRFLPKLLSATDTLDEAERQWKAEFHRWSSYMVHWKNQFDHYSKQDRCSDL
Compound,Potency [1],Potency [2],Potency [3],Potency [4],"activity, negative = inhibition [1]","activity change, negative = inhibition [2]","activity change, negative = inhibition [3]","activity change, negative = inhibition [4]"
CC(C)(C)NCC(O)c1cc(O)cc(O)c1 (stereo not given),inactive,inactive,inactive,inactive,,,,
CCCCOCCOC(=O)COc1cc(Cl)c(Cl)cc1Cl,inactive,inactive,inactive,inactive,,,,
CCOC(=O)NCCOc1ccc(Oc2ccccc2)cc1,inactive,inactive,inactive,inactive,,,,
CN(C)C=O,inactive,inactive,inactive,inactive,,,,
Cc1ccc(Cl)cc1,inactive,inactive,inactive,inactive,,,,
Nc1c[n+](N2CCOCC2)no1,inactive,inactive,inactive,inactive,,,,
O=C(Nc1ccc(Cl)cc1)Nc1ccc(Cl)c(Cl)c1,inactive,inactive,inactive,inactive,,,,
O=c1[nH]c(=O)n([C@H]2C[C@H](O)[C@@H](CO)O2)cc1F,inactive,inactive,inactive,inactive,,,,
CCOC(=O)CC(O)(CC(=O)OCC)C(=O)OCC,inactive,inactive,inactive,inactive,,,,
Oc1cn2c(n1)Nc1ccc(Cl)c(Cl)c1C2,,,,,-9.64% [at 23.6 µM],0.842% [at 23.6 µM],-3.43% [at 23.8 µM],0.168% [at 23.6 µM]
O=C(O)CCCCCC(=O)O,inactive,inactive,inactive,inactive,,,,
CCOCCOCCO,inactive,inactive,inactive,inactive,,,,
c1ccc2c(c1)-c1ccc3ccc4cccc5cc-2c1c3c45,inactive,inactive,inactive,inactive,,,,
CCc1cccc2c3c([nH]c12)C(CC)(CC(=O)O)OCC3 (stereo not given),inactive,inactive,inactive,inactive,,,,
CC(C)(C)C(=O)C1C(=O)c2ccccc2C1=O,inactive,inactive,inactive,inactive,,,,
C=C(C)C(=O)OCCCCCCCCCCCCC,inactive,inactive,inactive,inactive,,,,
Cn1c(N)nc2nc[nH]c2c1=O,inactive,inactive,inactive,inactive,,,,
CCCCC(CC)CN1C(=O)C2C3C=CC(C3)C2C1=O (stereo not given),inactive,inactive,inactive,inactive,,,,
O=S1(=O)c2cccc3cccc(c23)N1CCCN1CCN(c2ccc(F)cc2)CC1,inactive,inactive,inactive,inactive,,,,
CC(C)Nc1cccnc1N1CCN(C(=O)c2cc3cc(NS(C)(=O)=O)ccc3[nH]2)CC1,inactive,inactive,inactive,inactive,,,,
CCNc1cccc(C)c1,inactive,inactive,inactive,inactive,,,,
CC(C)OC(=O)c1cc(C(=O)OC(C)C)cc([N+](=O)[O-])c1,inactive,inactive,inactive,inactive,,,,
CC(=O)NCCCCCC(=O)O,inactive,inactive,inactive,inactive,,,,
NCCOCCN,inactive,inactive,inactive,inactive,,,,
CC(C)(Oc1ccc(Cl)cc1)C(=O)OCCCOC(=O)C(C)(C)Oc1ccc(Cl)cc1,inactive,inactive,inactive,inactive,,,,

Compound,Potency [1],Potency [2],Potency [3],Potency [4],"activity, negative = inhibition [1]","activity change, negative = inhibition [2]","activity change, negative = inhibition [3]","activity change, negative = inhibition [4]"
NS(=O)(=O)O,inactive,inactive,inactive,inactive,,,,
Cc1cc(O)c(C(C)C)cc1Cl,inactive,inactive,inactive,inactive,,,,
CN1CCC(=C2c3ccccc3C=Cc3ccccc32)CC1,inactive,inactive,inactive,inactive,,,,
COC(=O)c1ccc(C(=O)O)cc1,inactive,inactive,inactive,inactive,,,,
CCCC(=O)c1ccccc1,inactive,inactive,inactive,inactive,,,,
CCCCCCCCCCCC(=O)N(CC)CC,inactive,inactive,inactive,inactive,,,,
Cn1cnc2c(F)c(Nc3ccc(Br)cc3Cl)c(C(=O)NOCCO)cc21,inactive,inactive,inactive,inactive,,,,
C=C(CC)C(=O)c1ccc(OCC(=O)O)c(Cl)c1Cl,inactive,inactive,inactive,inactive,,,,
N#CCc1ccc(Cl)cc1Cl,inactive,inactive,inactive,inactive,,,,
CCOC(=O)NCCC[Si](OCC)(OCC)OCC,inactive,inactive,inactive,inactive,,,,
C[C@]12CCC(=O)C=C1C=C[C@@H]1[C@@H]2CC[C@@]2(C)[C@H]1CC[C@@]21CCC(=O)O1,inactive,inactive,inactive,inactive,,,,
Nc1ncnc2c1ncn2[C@@H]1O[C@H](COP(=O)(O)O)[C@@H](O)[C@H]1O,inactive,inactive,inactive,inactive,,,,
O=C(O)Cc1c(Cl)ccc(Cl)c1Cl,inactive,inactive,inactive,inactive,,,,
C[N+]1(C)CCC(=C(c2ccccc2)c2ccccc2)CC1,inactive,inactive,inactive,inactive,,,,
CCO[Si](CCCS)(OCC)OCC,inactive,inactive,inactive,inactive,,,,
CCNC(=O)[C@@H]1CCCN1C(=O)[C@H](CCCN=C(N)N)NC(=O)[C@H](CC(C)C)NC(=O)CNC(=O)[C@H](Cc1ccc(O)cc1)NC(=O)[C@H](CO)NC(=O)[C@H](Cc1c[nH]c2ccccc12)NC(=O)[C@H](Cc1cnc[nH]1)NC(=O)[C@@H]1CCC(=O)N1 ([pGlu]HWSYGLRP-NHEt),inactive,inactive,inactive,inactive,,,,
O=C=NC1CCC(CC2CCC(N=C=O)CC2)CC1 (stereo not given),inactive,inactive,inactive,inactive,,,,
O=C(O)[C@H](O)[C@@H](O)[C@H](O[C@@H]1O[C@H](CO)[C@H](O)[C@H](O)[C@H]1O)[C@H](O)CO,inactive,inactive,inactive,inactive,,,,
COC(=O)c1ccc(C(=O)OC)cc1,inactive,inactive,inactive,inactive,,,,
COCC(C)O (stereo not given),inactive,inactive,inactive,inactive,,,,
CCCCOCCOCCOC(C)=O,inactive,inactive,inactive,inactive,,,,
COC(=O)c1sccc1S(N)(=O)=O,inactive,inactive,inactive,inactive,,,,
CCCCCCCC/C=C\CCCCCCCCOCCO,inactive,inactive,inactive,inactive,,,,
COC(=O)CC(=O)C(C)(C)C,inactive,inactive,inactive,inactive,,,,
Cc1ccc(Cl)cc1N,inactive,inactive,inactive,inactive,,,,

Compound,Potency [1],Potency [2],Potency [3],Potency [4],"activity, negative = inhibition [1]","activity change, negative = inhibition [2]","activity change, negative = inhibition [3]","activity change, negative = inhibition [4]"
Cc1ccnc2c1NC(=O)c1cccnc1N2C1CC1,inactive,inactive,inactive,inactive,,,,
CC(=O)OC[C@H]1O[C@@H](n2ncc(=O)[nH]c2=O)[C@H](OC(C)=O)[C@@H]1OC(C)=O,inactive,inactive,inactive,inactive,,,,
Nc1ccn([C@H]2CS[C@@H](CO)O2)c(=O)n1,inactive,inactive,inactive,inactive,,,,
CCC(=O)OC/C=C/c1ccccc1,inactive,inactive,inactive,inactive,,,,
COCCOC(=O)C1=C(C)NC(C)=C(C(=O)OC(C)C)C1c1cccc([N+](=O)[O-])c1 (stereo not given),inactive,inactive,inactive,inactive,,,,
Cc1ccc(S(=O)(=O)NC(=O)NC2CCCCCCC2)cc1,inactive,inactive,inactive,inactive,,,,
CCCCCCCCCCCCCC(=O)OC(C)C,inactive,inactive,inactive,inactive,,,,
Nc1nc(N)c2nc(-c3ccccc3)c(N)nc2n1,inactive,inactive,inactive,inactive,,,,
CCCCCCN,inactive,inactive,inactive,inactive,,,,
CCCCC(=O)N(C)C,inactive,inactive,inactive,inactive,,,,
COc1ccc(N)c([N+](=O)[O-])c1,inactive,inactive,inactive,inactive,,,,
CCCC(C)CCC(C)=O (stereo not given),inactive,inactive,inactive,inactive,,,,
C=CCOCC(CC)(CO)COCC=C,inactive,inactive,inactive,inactive,,,,
NC(=O)/N=N/C(N)=O,63.5 µM (active),71.2 µM (active),7.12 µM (active) and 31.7 µM (active),inactive,,,,
C=C(C)C(=O)NCCC[N+](C)(C)C,inactive,inactive,inactive,inactive,,,,
CC(C)(C)c1n[nH]c(=O)n(N)c1=O,inactive,inactive,inactive,inactive,,,,
CCCCOC(=O)CC#N,inactive,inactive,inactive,inactive,,,,
CCCCCCCCCCCCCCCCC,inactive,inactive,inactive,inactive,,,,
CCc1ccccc1,inactive,inactive,inactive,inactive,,,,
CCNC(=O)N1CCN(CCCC(c2ccc(F)cc2)c2ccc(F)cc2)CC1,inactive,inactive,inactive,inactive,,,,
Cc1cc2nc3ccc(=[N+](C)C)cc-3sc2cc1N,1.38 µM (active),4.9 µM (active),2.19 µM (active),24.5 µM (active),,,,
CC1(C)SC(C)(C)SC(C)(C)S1,inactive,inactive,inactive,inactive,,,,
CC(C)Cc1ccccc1,inactive,inactive,inactive,inactive,,,,
Cc1ccc(S(=O)(=O)Oc2ccc(N=Nc3ccc(-c4ccc(N=Nc5c(O)ccc6cc(S(=O)(=O)O)cc(S(=O)(=O)O)c56)c(C)c4)cc3C)cc2)cc1,inactive,8.97 µM (active) and 4.12 µM (active),inactive,inactive,,,,
C/C(=C1\CCOC(=O)S1)N(C=O)Cc1cnc(C)nc1N,inactive,inactive,inactive,inactive,,,,
